Reference: PubChem BioAssay (NCATS)
Results filed as inconclusive are left out. A number with no mark means an inactive call. Active and inactive are the calls of the source. Calls come from the whole dose curve. Peptide text beside a SMILES is read from it.

Test: Cell Viability - MRC5 (AID 434);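 note: potency reflects cytotoxicity seen as loss of intracellular ATP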
Details: MRC5 lung fibroblast viability, qHTS
From the text: NIH Chemical Genomics Center [NCGC]
NIH Molecular Libraries Screening Centers Network [MLSCN]
National Institutes of Environmental Health Sciences [NIEHS]
National Toxicology Program [NTP]
We have developed a 1536-well cell-based assay for quantitative high throughput screening (qHTS) against a number of cell lines to determine in vitro cytotoxicity of small molecules. This particular assay uses the MRC5 cell line which is derived from normal human lung fibroblasts.
NCGC Assay Protocol Summary:
The CellTiter-Glo luminescent cell viability assay (Promega) is a homogeneous method to measure the number of viable cells in culture. The end point readout of this assay is based on quantitation of intracellular ATP, an indicator of metabolic activity, using the luciferase reaction. Luciferase catalyzes the oxidation of beetle Luciferin to oxyluciferin and light in the presence of ATP. The luminescent signal is proportional to amount of ATP present.
Using the CellTiter-Glo luminescent cell viability assay, the amount of cellular ATP was measured in the MRC5 cell line with complete culture medium following compound treatment for 40 hours. The assay was performed in opaque white Kalypsys 1536-well plates. In the screen, tamoxifen and doxorubicin were used as positive controls. Library compounds were measured for their ability to cause acute toxicity in the cell line, as reflected by a decrease in intracellular ATP levels, in a concentration-dependent manner. Data were normalized to the controls for basal activity (DMSO only) and 100% inhibition (100 uM tamoxifen). AC50 values were determined from concentration-response data modeled with the standard Hill equation.
qHTS protocol for CellTiter Glo MRC5 cellular assay
[Step] [Parameter] [Value] [Description]
1. Reagent; 5 uL; 1500 MRC5 cells/well
2. Time; 5 hr; 37 °C incubation
4. Controls; 23 nL; Tamoxifen 0.34 uM to 100 uM & Doxorubicin 0.02 nM to 100 uM
5. Time; 40 hr; 37 °C incubation
6. Reagent; 5 uL; CellTiter Glo reagent
7. Time; 20 min; Room Temperature
8. Detection; Luminescence; Viewlux plate reader
Keywords: cell viability, cytotoxicity, MRC5 cell line, luminescence, NTPHTS, NTPHTS_NCGC, NIEHS, EPA, DSSTox, MLSMR, MLSCN, NIH Roadmap, qHTS, NCGC
Potency is the fitted concentration of half-maximal effect.

Row | SMILES | Potency
1 | CCc1nc(N)nc(N)c1-c1ccc(Cl)cc1 | > 92 µM
2 | CCCCC(CC)COC(=O)C(C#N)=C(c1ccccc1)c1ccccc1 (stereo not drawn) | > 92 µM
3 | COc1c2occc2cc2ccc(=O)oc12 | > 92 µM
4 | CS(=O)(=O)OCCCCOS(C)(=O)=O | > 92 µM
5 | Cc1cc(O)c2c(c1)C(=O)c1cc(O)cc(O)c1C2=O | > 92 µM
6 | CCCc1cc(=O)[nH]c(=S)[nH]1 | > 92 µM
7 | c1ccc2[nH]c(-c3cscn3)nc2c1 | > 92 µM
8 | Cc1ccc(C)c(OCCCC(C)(C)C(=O)O)c1 | > 92 µM
9 | CC(=O)Nc1ccc(O)cc1 | > 92 µM
10 | Nc1ccc(S(N)(=O)=O)cc1 | > 92 µM
11 | COC(=O)[C@H](Cc1ccccc1)NC(=O)[C@@H](N)CC(=O)O (H-Asp-Phe-OMe) | > 92 µM
12 | CN(C)c1ccc2nc3ccc(=[N+](C)C)cc-3sc2c1 | 37.8 µM (active)
13 | NS(=O)(=O)c1cc(C(=O)O)c(NCc2ccco2)cc1Cl | > 92 µM
